# D1 ag – activates the human D1 dopamine receptor. P21728. activation, % at 2 µM. HEK293 T-REx D1 cells, calcium flux, agonist mode. actives 1% (n = 360,000); also: 0% is about no effect
# Target sequence (P21728 whole entry, looked up): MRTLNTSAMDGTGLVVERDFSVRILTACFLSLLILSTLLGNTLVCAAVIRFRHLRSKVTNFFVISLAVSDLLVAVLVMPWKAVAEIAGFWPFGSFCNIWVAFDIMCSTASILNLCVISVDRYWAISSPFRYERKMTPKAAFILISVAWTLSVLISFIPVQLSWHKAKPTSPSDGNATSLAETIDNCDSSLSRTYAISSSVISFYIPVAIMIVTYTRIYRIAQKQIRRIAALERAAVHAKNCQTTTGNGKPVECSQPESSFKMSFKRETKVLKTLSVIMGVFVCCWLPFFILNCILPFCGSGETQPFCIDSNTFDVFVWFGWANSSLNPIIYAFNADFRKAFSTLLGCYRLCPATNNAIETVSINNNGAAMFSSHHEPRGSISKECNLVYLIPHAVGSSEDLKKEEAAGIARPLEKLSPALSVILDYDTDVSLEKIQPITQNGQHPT
#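 Agonism was scored from calcium flux recorded over 180 s (1 read/s) after pintool compound addition, following a 10-cycle baseline. Cells were inducible force-coupled HEK293 TREx D1, plated overnight at 30 C and loaded with no-wash calcium dye.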
# D1 PAM – enhances dopamine response at the human D1 receptor. HEK293 TREx D1 cells, calcium flux, dopamine EC20 potentiation. potentiation, % at 10 µM. actives 0.036% (n = 360,000). AID 504651; in the data active = potentiation above about 30%; also: 0% is about no effect
# TRHR agonist – agonists of human TRH receptor; actives 0.18% (n = 360,000); P34981; activation, % at 2 µM; TRHR cells, calcium flux fluo-8, FDSS agonist mode; also: 0% is about no effect
#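 TRHR-expressing cells, plated overnight in medium with 10% serum, were loaded with fluo-8 calcium dye at room temperature. After a 10 s baseline, library compound was pin-added and calcium release was recorded kinetically (ex 480/em 530) as agonist response.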
# TRHR enhancer – allosterically enhances the human TRH receptor | TRHR cells, fluo-8 calcium fluorescence, EC20 TRH enhancement | enhancement, % at 2 µM | actives 0.66% (n = 360,000) | AID 493056; in the data active = enhancement above about 30%; also: 0% is about no effect
#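 TRHR-expressing cells loaded with fluo-8 calcium dye were read kinetically (ex 480/em 530) during compound addition, then stimulated with an EC20 of TRH (10 nM final). Enhancement of the Gq-mediated intracellular calcium response was scored.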
# D1 antagonist – human D1 dopamine receptor antagonism; activity change, negative = inhibition, % at 10 µM; actives 3.2% (n = 360,000); P21728; HEK293 TREx D1 cells, calcium flux, dopamine EC80; hits give low values; in the data active = activity change below about -30%; also: % is scaled to controls: 0 for no effect and ±100 for the full control effect
#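 Tetracycline-induced HEK293 Trex D1 cells, force-coupled to calcium, dye-loaded; compounds added and read 180 s, then EC80 dopamine added and calcium flux tracked kinetically another 180 s.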
# * = called active by the depositor; . = no result shown; ! = not confirmed by another sample. In the library only some 4.6% were active in any assay of this set; here they are far more common. Rule as the data show it, unless noted: active = activation above about 30%; inactive = the rest.
SMILES,D1 ag,D1 PAM,TRHR agonist,TRHR enhancer,D1 antagonist
Cc1cc(O)ccc1N/C=C1\CCCC1=O,7,1,0,3,16
CCOC(=O)c1cc(-c2ccccc2)n(CCCC(=O)Nc2ccc(C)c(Cl)c2)c1C,7,-8,1,7,-3
COc1cc(/C=C2\SC(=S)N(NC(=O)c3cccc(O)c3)C2=O)ccc1O,110*,-2,75*,9,8
CCOC(=O)C1=C(C)N=c2s/c(=C\c3ccc(OCC(=O)O)cc3)c(=O)n2C1c1ccccc1OC (configuration not stated),3,2,2,5,4
CCN1CCN(C(=O)c2c(C)nn(-c3ccc(F)cc3)c2-n2cccc2)CC1,1,-1,1,-4,-11
COc1cc(NC(=O)CN2C(=O)CCc3cc(Br)ccc32)cc(OC)c1OC,1,1,0,0,-1
Fc1ccc(C(NCCc2ccccc2)c2nnc(-c3ccccc3Cl)o2)cc1 (configuration not stated),23,-4,1,-4,2
CCOC(=O)c1ccccc1NC(=O)CSc1nc(=O)[nH]c2c1CCC2,-2,2,-1,2,.
COc1ccc(Cl)cc1Nc1ccc2cc(S(=O)(=O)N3CCCCC3)ccc2n1,2,-3,0,2,-10
CCCCCCCCCCCCCCCC[n+]1cccc(C(=O)N(CC)CC)c1,279*,15,0,2,-21
Cc1cc(C)c(NC(=O)CCN2CCCCC2)c(C)c1,0,0,1,3,21
COc1ccc(Cl)cc1NC(=O)CCn1nc(C)cc1C,1,-2,0,6,0
Cc1cc(Cl)nc(-c2ccccc2)n1,1,-4,1,13,-4
O=C(O)/C=C/C(=O)NNC(=O)c1ccccc1Br,-1,-9,0,-3,-41*
Cc1ccccc1-c1nn2c(=O)cc(CN3CCN(S(=O)(=O)c4ccc(Cl)cc4)CC3)nc2s1,-1,-6,0,-1,-30*
Cc1nc(NC(=O)C2CC2)sc1C(=O)Nc1ccccc1,0,-6,1,-4,-38*
CCCn1c(SCC(=O)NC2CCCCC2)nnc1C1CC1,2,-5,0,33*,16
O=C(c1cc(Cl)nc2ccccc12)N1CCN(S(=O)(=O)c2cccc(C(F)(F)F)c2)CC1,-1,-6,0,-13,-33*
CSc1nc(C)c(Oc2ccccc2)c(=O)n1C,-4,-12,-1,0,-71*
CC(Oc1ccc(C#N)cc1)C(=O)Nc1ccc(-n2cnnn2)cc1 (configuration not stated),55*,-7,6,22,-15
CCC1(c2ccc(OC)cc2)NC(=O)N(CC(=O)c2ccc3c(c2)OCCO3)C1=O (configuration not stated),32*,-2,3,7,35
Cc1ccc(NC(=O)CCNS(=O)(=O)c2ccc3c(c2)CCCC(=O)N3)cc1,0,3,-1,-14,-5
CC(=O)c1cc2c(ccc3ccccc32)oc1=O,4,-2,0,7,-9
Cc1nc2nncn2c(NCc2ccc(Cl)cc2)c1C,3,-2,1,1,-34*
CSc1ccc(CNCc2ccc3c(c2)OCO3)cc1,36*,-4,-1,2,-4
SMILES,D1 ag,D1 PAM,TRHR agonist,TRHR enhancer,D1 antagonist
COc1ccc(-n2c(C)cc(/C=C3\SC(=S)N(Cc4ccco4)C3=O)c2C)cc1,21,-7,3,4,-9
CSc1ccccc1NC(=O)c1ccc(CN2CCOCC2)cc1,3,12,-1,1,0
COc1ccc(-n2c(=O)[nH]cc(C(=O)N3CCCc4ccccc43)c2=O)cc1,2,-3,-1,0,-31*
Cn1nccc1C(=O)Nc1sc2c(c1C#N)CCCC2,-1,-11,2,0,4
COc1cccc(NC(=O)CCCCCN2C(=O)[C@@H]3Cc4ccccc4CN3C2=O)c1,6,-3,0,-4,-14
c1ccc(-c2nn3c(Cn4cnc5ccccc54)nnc3s2)cc1,4,-11,-1,15,-33*
CCOC(=O)Cc1c(C)nc2c(-c3ccc(OC)c(OC)c3)c(C)nn2c1C,0,-2,-2,2,2
COc1ccc(OC)c(NC(=O)C(C)n2c(=O)cc(C)c3c(C)nn(-c4ccccc4)c32)c1 (configuration not stated),0,-3,0,3,2
O=c1c2cccnc2[nH]c(=S)n1CCCN1CCN(c2ccccc2F)CC1,2,-6,0,14,-14
Cc1nn2c(C)c(C(=O)NCC(C)c3ccccc3)cnc2c1-c1ccccc1 (configuration not stated),1,1,0,35*,3
CC(=O)N1c2ccc(S(=O)(=O)N3CCCCCC3)cc2CC1C(=O)NCc1ccccc1F (configuration not stated),0,1,-2,5,10
O=S(=O)(c1ccc(F)cc1)N1CCC(n2c(C(F)(F)F)nc3cccnc32)CC1,5,-3,0,-6,-6
CC(=O)c1cccc(NC(=O)COC(=O)COc2ccccc2C)c1,6,-2,0,-9,-24
Cc1ccc(OCCn2c(C)c(/C=N/n3cnnc3)c3ccccc32)cc1,3,-12,0,-5,-34*
Cc1cccc(OCC(=O)Nc2ccc3c4c(cccc24)CC3)c1C,3,2,0,23,-47*
CC(C)C[C@H](NC(=O)CCCn1nnc2ccccc2c1=O)C(=O)O,1,-6,0,-2,-18
CCC1CN(C(=O)C2CCN(S(=O)(=O)c3c(C)noc3/C=C/c3ccccc3F)CC2)c2cc(C)ccc2O1 (configuration not stated),13,-2,0,-2,4
CCCCCCc1cc2cc(-c3nnc(-c4cccc(Cl)c4)o3)c(=O)oc2cc1O,129*,-2,72*,-2,-2
COc1ccc(OC)c(-c2c3cc(O)c(=O)cc-3oc3cc(O)c(O)cc23)c1,44*,-2,16,25,0
Cc1ccc(C(C)C)cc1NC(=O)Nc1ccc([N+](=O)[O-])cc1,17,-14,3,-7,-49*
CNC(=O)NC(=O)C(NC1CCCc2ccccc21)c1ccccc1 (configuration not stated),-1,11,-1,6,-33*
Cc1ccc(C)c(N2CCN(C(=O)c3cnc4c(-c5ccccc5)c(C)nn4c3C)CC2)c1,10,-6,0,1,-8
CCOc1cc(CNC(=O)CCCn2c(=O)c3cccn3c3cccnc32)cc(OCC)c1OCC,0,-5,1,-3,-33*!
Cc1c(C(=O)NCc2ccccc2Cl)sc2nc3n(c(=O)c12)CCCC3,-1,-1,0,13,-6

# Screening data (PubChem)
